In paper PMC12864922, “TDP-43 directly inhibits mRNA accumulation in neurites through modulation of mRNA stability”:
In all, about 9,900 sequences were measured (“r (bound/input frequency ratio)”: median about 0.7, highest 2% from about 6.5 on). Shown is part of a subset that was picked to be rich in the highest values.

B1: ENSMUSG00000022095.66|Fam160b2 (ssRNA)
RNA: GGGAGUUCUACAGUCCGACGAUCGCUUCGAUAUCCGCAUGCUAACAACUCCAGGGGCCAGGGAGAUGAACUGCUGUCUUUGAGGCUGGCUAAAAAAACAAUCCAGUCCAGAGAGAUGGGGAGGGGGGGAGCAAGAACCCUGUCUGUUACAUUAGGUAUCAUGGAAGCUGCUAAGACUCGGCAGGUUUCUCCGAGGCUUCACGAACAGUAGUGGAGGAGACAGAGGAGGAGGCUGAGGGGAAGCCCCCUCUUCCUGCUCUACCCUCCUGGAGGCUGUUGCAAAAUUCCCAACUGCCUCCUGGCACUCUUGCGGUCGCACUAGUGUGGAAUUCUCGGGUGUCAAGG
B2: ENSMUSG00000004113.466|Cacna1b (ssRNA)
RNA: GGGAGUUCUACAGUCCGACGAUCGCUUCGAUAUCCGCAUGCUAUGAAGGUUUGUCGCAAAAAUUUAUAUUUAACAGUGUUGAGAGAGAGAGAGAGAGAGCGAGAGAGAGAGAGAUCCAGUCAUGCAACACAAAUGGGAUCUACUUUUAAACAACAGUCCUUUGACUAGUUUGCUGCCUGAAUAAUAUUUACAAACUAAACUUUGGAUUCUGCUCUUGUUUCUACAAUGAUUUUUUGUAUAAAGCAAAGUCCUUGGAUUAAAUAAAAACAACCCAAAAAAAAAAUCAAAAUCAAAACCCAGGAUCUCUUGCGGUCGCACUAGUGUGGAAUUCUCGGGUGUCAAGG
B3: ENSMUSG00000031028.203|Tub|203:207;209:214 (ssRNA)
RNA: GGGAGUUCUACAGUCCGACGAUCGCUUCGAUAUCCGCAUGCUAUCCUUUCUCUUCCCAGUUCCAGAGAUGAAACCCCUCCGAGUUAAUGUAUAAGGUUGGAAACCUUUCAGUAGGGAAUCAGGCAGUUCCCUGUUGAAAGUUGUCUGAGUUUUUGCACACCAUUCUGAUCUGAUGUGGCCUGUGCCUGGCUCCUCUAUGAGGACUUCGAGCUGUGCACAGACCUUAGCAGGACCACUGCACACUUACACACACACACACAGGCAGCCCAAGGGUUCUGGGGCUGGGCUUGGACACGCCCUCCACUCUUGCGGUCGCACUAGUGUGGAAUUCUCGGGUGUCAAGG
B4: ENSMUSG00000061578.408|Ksr2 (ssRNA)
RNA: GGGAGUUCUACAGUCCGACGAUCGCUUCGAUAUCCGCAUGCUAAUCAGUCUCUUCCCGGAGGAAGCAUCCGGGGGAAAUGUAUUCCUUCGCCCUGCAAGGAGCCAAUGGGAAGAGAGGGGACCAUAUAGUUAGAGACAUUCCCUACCCCCCGACCACUGACCCGUCCAGACCCUCGCUUCUUACAAUGCCUCUUCUUCUGCCAGACCAGCCACCUGCCCCACUAACACCAAAUGGCUUCUGUCCCUGCUUCACGUUGCAAAUCCUUCAAGACAGAAGUUUCAGAGGGGAUAGUUCCUUCUAACCUCUUGCGGUCGCACUAGUGUGGAAUUCUCGGGUGUCAAGG
B5: ENSMUSG00000031028.686|Tub (ssRNA)
RNA: GGGAGUUCUACAGUCCGACGAUCGCUUCGAUAUCCGCAUGCUAUAUUUUUGUUCAAAAUUAUCUGGAGUUUUAGACAAACUUGCAAAACUGUGCUUUUAUUAAGUGACUUUUUGAAUAAACUUUUUGGUAUUCUGAAGCAAAUGUAUUUAUUUAUUGGUAUGUGCAAUGACAAACUUGGUAUUUUCCCAUAAUGACAUUAUGUAUGUUGUAGAAUUUAGUGUUUGUCUAAGUACAGACAUGUAUCAACACAUUAAACUUGAACUGUUUGACGGCUGUGUCCUUGGUUUUCAUAGAGAAGAGAACUCUUGCGGUCGCACUAGUGUGGAAUUCUCGGGUGUCAAGG
B6: ENSMUSG00000029636.181|Wasf3 (ssRNA)
RNA: GGGAGUUCUACAGUCCGACGAUCGCUUCGAUAUCCGCAUGCUACACAGCUCUCUUCUCUCCUGUUGUCGGCACAUUUUCAAUUUUAAAAAGUACCUCACAAGAUAAACUUGAUUCAGCCAGUUGCCCGGGCAGAGACCUGACUUCCCCUCUCCUGCCCUGAUCCUUUUUACCAAAUGGCGAUUCCAUAGUCCUGGCUGAGGCAGGGGCUCAAAGUCCAGUGUCUGCUUUGCAAUUCUGGAAGGACAGCUGCUUAUUUAAAUAAGUCUGUGAUAUCCGCAGGCUUGGGUUACAGGGAGGACCUUCUCUUGCGGUCGCACUAGUGUGGAAUUCUCGGGUGUCAAGG
B7: ENSMUSG00000029028.53|Lrrc47|5:9;12:16;18:22;45:49;64:68;70:74;86:90;93:97;118:122;134:139;141:145;147:151;163:168;170:174;191:195;197:201;208:212;214:218;235:2 … (ssRNA)
RNA: GGGAGUUCUACAGUCCGACGAUCGCUUCGAUAUCCGCAUGCUAUGUCACACAAGCAUACGCACACCUGUAGAUCUUUGUAGGUGUAGCAUACCUGUAGGUAUCUGGCACACGCAUACCUGUAGAUGUCACACAAGCACACGAUAUGCUGUAGGUAUCUGGCACACCUGUAGGUGUCACACACGCACACGCACACCUGUGGGUGUCACACACGCACACCUGUAGGUGUCUGUAGCACACGCAUACCUGCAGCACACGCACACCUGUAGAUCUCUAUAGCACACGCACACCUGUAGGGGUCUGUGCUCUUGCGGUCGCACUAGUGUGGAAUUCUCGGGUGUCAAGG
B8: ENSMUSG00000028439.169|Fam219a (ssRNA)
RNA: GGGAGUUCUACAGUCCGACGAUCGCUUCGAUAUCCGCAUGCUAAGUGGCUGUAUGAUAUGGUAUGGUAUGGUAUGGUAUGGUAUGGUAUGGUAUGCACAUGUGUGUGCAUGUGUGUGUGCCUGUGUGUGUGCGUGUGCGUGUGUGUAUGUGUGUGCGUGUGUGUGUGUGUGUGUUGUACCCGAGUGUGUGUUGAGCCUAUCUGUCCAGGGAACCAGAUUGGUGUCCGAGAUGAGGAAAUGGCUGUGGCCUGGGAAAUCAGUGAGAGGCCGCUUGGGAAUGAGAAUGCAGUGGACUGAAAGCACCUCUUGCGGUCGCACUAGUGUGGAAUUCUCGGGUGUCAAGG
B9: ENSMUSG00000028439.166|Fam219a (ssRNA)
RNA: GGGAGUUCUACAGUCCGACGAUCGCUUCGAUAUCCGCAUGCUAAGGAAAUACAGUGAGCCAAGUGGCUGUAUGAUAUGGUAUGGUAUGGUAUGGUAUGGUAUGGUAUGGUAUGCACAUGUGUGUGCAUGUGUGUGUGCCUGUGUGUGUGCGUGUGCGUGUGUGUAUGUGUGUGCGUGUGUGUGUGUGUGUGUUGUACCCGAGUGUGUGUUGAGCCUAUCUGUCCAGGGAACCAGAUUGGUGUCCGAGAUGAGGAAAUGGCUGUGGCCUGGGAAAUCAGUGAGAGGCCGCUUGGGAAUGAGAAUCUCUUGCGGUCGCACUAGUGUGGAAUUCUCGGGUGUCAAGG
B10: ENSMUSG00000028439.168|Fam219a (ssRNA)
RNA: GGGAGUUCUACAGUCCGACGAUCGCUUCGAUAUCCGCAUGCUAGAGCCAAGUGGCUGUAUGAUAUGGUAUGGUAUGGUAUGGUAUGGUAUGGUAUGGUAUGCACAUGUGUGUGCAUGUGUGUGUGCCUGUGUGUGUGCGUGUGCGUGUGUGUAUGUGUGUGCGUGUGUGUGUGUGUGUGUUGUACCCGAGUGUGUGUUGAGCCUAUCUGUCCAGGGAACCAGAUUGGUGUCCGAGAUGAGGAAAUGGCUGUGGCCUGGGAAAUCAGUGAGAGGCCGCUUGGGAAUGAGAAUGCAGUGGACUGACUCUUGCGGUCGCACUAGUGUGGAAUUCUCGGGUGUCAAGG
B11: ENSMUSG00000028439.164|Fam219a (ssRNA)
RNA: GGGAGUUCUACAGUCCGACGAUCGCUUCGAUAUCCGCAUGCUAAGAGCAAGCUUAAGGAAAUACAGUGAGCCAAGUGGCUGUAUGAUAUGGUAUGGUAUGGUAUGGUAUGGUAUGGUAUGGUAUGCACAUGUGUGUGCAUGUGUGUGUGCCUGUGUGUGUGCGUGUGCGUGUGUGUAUGUGUGUGCGUGUGUGUGUGUGUGUGUUGUACCCGAGUGUGUGUUGAGCCUAUCUGUCCAGGGAACCAGAUUGGUGUCCGAGAUGAGGAAAUGGCUGUGGCCUGGGAAAUCAGUGAGAGGCCGCUUCUCUUGCGGUCGCACUAGUGUGGAAUUCUCGGGUGUCAAGG
B12: ENSMUSG00000028439.167|Fam219a (ssRNA)
RNA: GGGAGUUCUACAGUCCGACGAUCGCUUCGAUAUCCGCAUGCUAUACAGUGAGCCAAGUGGCUGUAUGAUAUGGUAUGGUAUGGUAUGGUAUGGUAUGGUAUGGUAUGCACAUGUGUGUGCAUGUGUGUGUGCCUGUGUGUGUGCGUGUGCGUGUGUGUAUGUGUGUGCGUGUGUGUGUGUGUGUGUUGUACCCGAGUGUGUGUUGAGCCUAUCUGUCCAGGGAACCAGAUUGGUGUCCGAGAUGAGGAAAUGGCUGUGGCCUGGGAAAUCAGUGAGAGGCCGCUUGGGAAUGAGAAUGCAGUGCUCUUGCGGUCGCACUAGUGUGGAAUUCUCGGGUGUCAAGG
B13: ENSMUSG00000028439.165|Fam219a (ssRNA)
RNA: GGGAGUUCUACAGUCCGACGAUCGCUUCGAUAUCCGCAUGCUAAGCUUAAGGAAAUACAGUGAGCCAAGUGGCUGUAUGAUAUGGUAUGGUAUGGUAUGGUAUGGUAUGGUAUGGUAUGCACAUGUGUGUGCAUGUGUGUGUGCCUGUGUGUGUGCGUGUGCGUGUGUGUAUGUGUGUGCGUGUGUGUGUGUGUGUGUUGUACCCGAGUGUGUGUUGAGCCUAUCUGUCCAGGGAACCAGAUUGGUGUCCGAGAUGAGGAAAUGGCUGUGGCCUGGGAAAUCAGUGAGAGGCCGCUUGGGAAUCUCUUGCGGUCGCACUAGUGUGGAAUUCUCGGGUGUCAAGG
B14: ENSMUSG00000028439.163|Fam219a (ssRNA)
RNA: GGGAGUUCUACAGUCCGACGAUCGCUUCGAUAUCCGCAUGCUAUCUUCAAGAGCAAGCUUAAGGAAAUACAGUGAGCCAAGUGGCUGUAUGAUAUGGUAUGGUAUGGUAUGGUAUGGUAUGGUAUGGUAUGCACAUGUGUGUGCAUGUGUGUGUGCCUGUGUGUGUGCGUGUGCGUGUGUGUAUGUGUGUGCGUGUGUGUGUGUGUGUGUUGUACCCGAGUGUGUGUUGAGCCUAUCUGUCCAGGGAACCAGAUUGGUGUCCGAGAUGAGGAAAUGGCUGUGGCCUGGGAAAUCAGUGAGAGGCUCUUGCGGUCGCACUAGUGUGGAAUUCUCGGGUGUCAAGG

The binders below were run against TDP-43 (Homo sapiens, UniProt Q13148 1-414) (assay: RNA Bind-n-Seq with designed 260-mer pool; 25 mM Tris-HCl, 150 mM KCl, 3 mM MgCl2, BSA (printed 500 mg/mL), 20 units/mL SUPERase IN; pH not stated; 500 nM RNA pool, 1 h, 4 C; TDP-43 5, 50, 500 nM; high values mean tight binding). Details: protein: recombinant; tags: SBP (GST cleaved off with PreScission; pGEX-GST-SBP).
Method in brief: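 For each oligo, R gives binding as its mapped-read-normalized abundance after pulldown divided by its abundance in input. Bead-captured SBP-tagged TDP-43 (5, 50 or 500 nM) was incubated with 500 nM of an in vitro-transcribed 260-nt 3′ UTR oligo pool for 1 h at 4 °C in 25 mM Tris-HCl, 150 mM KCl, 3 mM MgCl2, BSA and SUPERase IN on streptavidin beads. Washed, biotin-eluted RNA was reverse transcribed, PCR-amplified and sequenced.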

Sequence of TDP-43 (Q13148 whole entry): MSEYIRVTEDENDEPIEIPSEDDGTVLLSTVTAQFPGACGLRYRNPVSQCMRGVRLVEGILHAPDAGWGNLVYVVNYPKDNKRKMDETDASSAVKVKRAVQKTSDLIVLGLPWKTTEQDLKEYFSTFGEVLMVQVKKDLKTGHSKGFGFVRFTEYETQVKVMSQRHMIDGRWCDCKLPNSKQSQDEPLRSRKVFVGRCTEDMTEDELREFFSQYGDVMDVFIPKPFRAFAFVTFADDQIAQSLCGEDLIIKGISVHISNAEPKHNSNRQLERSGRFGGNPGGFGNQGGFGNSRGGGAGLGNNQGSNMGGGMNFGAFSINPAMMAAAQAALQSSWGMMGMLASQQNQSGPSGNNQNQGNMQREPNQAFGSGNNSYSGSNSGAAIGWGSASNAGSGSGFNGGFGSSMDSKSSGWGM

Binder	binding signal
B1	0.965 R (bound/input frequency ratio)
B2	0.589 R (bound/input frequency ratio)
B3	1.57 R (bound/input frequency ratio)
B4	1.09 R (bound/input frequency ratio)
B5	0.181 R (bound/input frequency ratio)
B6	0.344 R (bound/input frequency ratio)
B7	0.453 R (bound/input frequency ratio)
B8	6.41 R (bound/input frequency ratio)
B9	6.86 R (bound/input frequency ratio)
B10	7.15 R (bound/input frequency ratio)
B11	8.42 R (bound/input frequency ratio)
B12	6.28 R (bound/input frequency ratio)
B13	6.33 R (bound/input frequency ratio)
B14	5.79 R (bound/input frequency ratio)
